Data: the supplement of paper PMC10981050
Where “and” joins values, the source holds several entries; their conditions need not be identical. Equal entries are not always repeated. Structures can show the parent of a compound that is named as a salt.

What was measured:
Test in all cases: cell viability relative to vehicle control; higher = less cytotoxic
Conditions in all cases: 10 µM
[1] = tested on: K562
Procedure, shortened: (§1)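 Each screen used CRISPR-edited mutant and wild-type clones from four leukaemia lines. Compounds were acoustically dispensed at a single 10 µM dose, and CellTiter-Glo luminescence was read after 48 h with the supernatant first removed. Viability was analysed in Genedata Screener and given as percent of the on-plate vehicle control.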

[2] = tested on: MARIMO
Procedure, shortened: as §1

[3] = tested on: MOLM14
Procedure, shortened: as §1

[4] = tested on: OCI-AML2
Procedure, shortened: as §1

SMILES	cell viability ([1]; SRSF2 genotype: SRSF2 P95H/wt)	cell viability ([1]; SRSF2 genotype: SRSF2 wt/wt) [%]	cell viability ([2]; SRSF2 genotype: SRSF2 P95H/wt) [%]	cell viability ([2]; SRSF2 genotype: SRSF2 wt/wt) [%]	cell viability ([3]; SRSF2 genotype: SRSF2 P95H/wt) [%]	cell viability ([3]; SRSF2 genotype: SRSF2 wt/wt) [%]	cell viability ([4]; SRSF2 genotype: P95H/wt) [%]	cell viability ([4]; SRSF2 genotype: wt/wt) [%]
CC(=O)CCc1ccc(OC(C)=O)cc1 [Pherocon (4-(4-Acetoxyphenyl)-2-butanone)]	111% and 109%	119	103	107	109	108	119	116
CN1CCC(=C2c3ccccc3CCc3sccc32)CC1 [Pizotifen malate]	89.7% and 97%	95.2	76.9	83.8	76.5	90.1	81.4	83
CC[C@H](C)C(=O)O[C@H]1C[C@@H](C)C=C2C=C[C@H](C)[C@H](CC[C@@H]3C[C@@H](O)CC(=O)O3)[C@H]21 [Lovastatin (Mevacor)]	86.3% and 96.8%	68.8	74	68.5	82.9	100	64.3	77.8
O=C(O)c1ccc2c3c1cccc3c(=O)n1c3ccccc3nc21	104% and 102%	102	107	106	96.6	99.9	104	97.5
Cc1cn([C@H]2C[C@H](N=[N+]=[N-])[C@@H](CO)O2)c(=O)[nH]c1=O [Zidovudine (Retrovir)]	96.5% and 101%	101	102	113	95.5	105	101	105
COc1cc2c3cc1Oc1c(OC)c(OC)cc4c1[C@@H](Cc1ccc(O)c(c1)Oc1ccc(cc1)C[C@@H]3N(C)CC2)N(C)CC4 [Berbamine (dihydrochloride)]	72.6% and 53.2%	66.9	70.8	72.8	68.2	78.2	57.1	60.4
CO[C@@]1(NC(=O)CSC[C@@H](N)C(=O)O)C(=O)N2C(C(=O)O)=C(CSc3nnnn3C)CS[C@@H]21 [Cefminox Sodium]	103%	99	105	109	96	106	99.4	98
CN(C)c1cc(NC(=O)CNC(C)(C)C)c(O)c2c1CC1CC3C(N(C)C)C(=O)C(C(N)=O)=C(O)C3(O)C(=O)C1=C2O (stereo not given) [Tigecycline]	94.1%	97.6	94.9	97.2	99.2	96.9	106	95.7
C[C@@H](Oc1cc(-n2cnc3ccc(CN4CCN(C)CC4)cc32)sc1C(N)=O)c1ccccc1C(F)(F)F	31.9% and 32.9%	34.1	35.9	34.3	16.8	7.12	4.11	17.1
N[C@@H](CS)C(=O)O [L-Cysteine HCl]	87.6% and 82.9%	82.4	89	97.7	89.1	87.8	89.1	94.3
COc1cn(-c2ccc(-n3cccn3)cc2F)nc(-c2ccnn2-c2ccccc2)c1=O	103% and 105%	99.9	97.5	113	107	107	106	117
O=C1C(c2[nH]c3ccccc3c2O)=Nc2ccccc21 [Indigo]	105% and 106%	94.6	100	108	93	99.8	90	106
CN1Cc2c(ccc3c2OCO3)[C@@]2(C)[C@@H](O)Cc3cc4c(cc3[C@@H]12)OCO4 [Corynoline]	18.7% and 28.5%	24.2	8.07	9.1	8.94	3.23	5.69	13
Nc1ccc(C(=O)Nc2cccc(-c3nc(N4CCOCC4)c4oc5ncccc5c4n3)c2)cn1	75.4% and 89.9%	95.8	73.7	79.4	103	104	86.7	89.1
CC1(C)CCCC2(C)OC(=O)C=C12 (stereo not given) [Dihydroactinidiolide]	104% and 93.7%	94.5	97.6	104	93.8	99.7	91.1	104
Cc1ccc(Sc2ccccc2N2CCNCC2)c(C)c1	2.01% and 3.74%	2.31	6.07	11.2	3.31	3.18	0.2	0.89
c1coc(CNc2ncnc3[nH]cnc23)c1 [Kinetin (6-Furfuryladenine)]	94.1% and 107%	104	100	113	98.4	105	116	97.6
CNC(=O)c1ccc(-c2cnc3ncc(Cc4ccc5ncccc5c4)n3n2)cc1F	95% and 101%	102	107	115	103	110	111	110
O[C@@H](COc1cccc2ncccc12)CN1CCN([C@@H]2c3ccccc3[C@@H]3[C@H](c4ccccc42)C3(F)F)CC1	60.6% and 54.3%	54.9	56.6	55.6	39.8	36.2	39.2	40.7
O=C(O)c1cc(C(F)(F)F)ccc1N1CC[C@H](OCc2ccccn2)C1	107% and 109%	100	114	113	102	102	106	104

SMILES	cell viability ([1]; SRSF2 genotype: SRSF2 P95H/wt)	cell viability ([1]; SRSF2 genotype: SRSF2 wt/wt) [%]	cell viability ([2]; SRSF2 genotype: SRSF2 P95H/wt) [%]	cell viability ([2]; SRSF2 genotype: SRSF2 wt/wt) [%]	cell viability ([3]; SRSF2 genotype: SRSF2 P95H/wt) [%]	cell viability ([3]; SRSF2 genotype: SRSF2 wt/wt) [%]	cell viability ([4]; SRSF2 genotype: P95H/wt) [%]	cell viability ([4]; SRSF2 genotype: wt/wt) [%]
COC[C@H](NC(=O)c1cnc(C)s1)C(=O)N[C@@H](COC)C(=O)N[C@@H](Cc1ccccc1)C(=O)[C@@]1(C)CO1 [Oprozomib (ONX 0912)]	0.73% and 1.14%	1.05	0.37	0.74	0.16	0.2	0.2	0.17
CCOC(=O)NCCCC(=O)NCCc1ccccc1	102% and 97.9%	98.8	105	109	100	105	108	106
CCN(CC)CCCCNc1ncc2cc(-c3cc(OC)cc(OC)c3)c(NC(=O)NC(C)(C)C)nc2n1	46.4% and 47.9%	49.4	54.2	51.9	48.3	47.7	38.1	40.1
COc1ccc2[nH]c(=O)oc2c1 [Coixol]	94.8% and 103%	95	97.8	96.3	103	98.2	102	93.9
O=C(Nc1ccc(Cl)cc1)C1CCCN(C(=O)c2cccc(-c3ccco3)c2)C1 (stereo not given)	67.5% and 80.2%	71.6	52.6	39.4	64.4	77.1	29	43
CCCCC(=O)OCC(=O)[C@H]1[C@H](C)C[C@H]2[C@@H]3C[C@H](F)C4=CC(=O)C=C[C@]4(C)[C@@]3(F)[C@@H](O)C[C@@]21C [Diflucortolone valerate]	96.5% and 92.7%	104	95.1	98.2	92	96	99.4	118
O=C(Nc1ccc(O)c(C(=O)O)c1)c1cccc(NC(=O)c2ccco2)c1	103% and 105%	99.4	97.2	100	104	102	105	105
O=C(/C=C/c1ccc(O)cc1)OC[C@H]1O[C@@H](Oc2c(-c3ccc(O)cc3)oc3cc(O)cc(O)c3c2=O)[C@H](O)[C@@H](O)[C@@H]1O [Tiliroside]	99.3% and 99.1%	95.3	98.9	109	100	105	104	111
CN(C)CC(c1ccc(O)cc1)C1(O)CCCCC1 (stereo not given) [Desvenlafaxine]	96.7% and 97.5%	101	102	102	98.1	100	100	99.3
COC(=O)[C@@H]1CC2=CC(=O)CC[C@]2(C)[C@@]23O[C@@H]2C[C@@]2(C)[C@@H](CC[C@@]24CCC(=O)O4)[C@H]13 [Eplerenone]	98.4% and 103%	103	98	103	107	95.6	100	101
COc1ccc([C@@H]2Sc3ccccc3N(CCN(C)C)C(=O)[C@@H]2OC(C)=O)cc1 [Diltiazem HCl]	99.8% and 95.7%	91.9	98	98.1	99.3	98.7	94.1	99.1
CCCNCC(O)COc1ccccc1C(=O)CCc1ccccc1 (stereo not given) [Propafenone HCl]	78.7% and 84.2%	79.2	66.1	70.5	73.2	81.2	68.3	68
CC/C(=C(/CC)c1ccc(O)cc1)c1ccc(O)cc1 [Diethylstilbestrol]	80.1% and 78.1%	78.8	84.5	87.1	75.1	87.8	74.8	81.4
Cc1cc(NS(=O)(=O)c2ccc(N)cc2)nc(C)n1 [sulfaisodimidine]	103%	112	106	101	106	106	112	102
O=c1[nH]c(=O)n(C2CC(O)C(CO)O2)cc1I (stereo not given) [Idoxuridin]	86.7% and 92.3%	77	102	98.3	80.5	88.1	83.3	84.3
Cc1ccccc1N1C(=O)c2cc(S(N)(=O)=O)c(Cl)cc2NC1C (stereo not given) [Metolazone (Zaroxolyn)]	104% and 99.9%	96.7	96	99.7	99.5	97	101	98.3
Cc1cc(CN2CCN(c3c(Br)cnc4nc(-c5ccc(N6CCN(C)CC6)cc5)[nH]c34)CC2)no1	19.6% and 18.5%	24.2	88.8	87	0.57	0.62	6.22	1.52
COC(=O)CCC(C)C1CCC2C3C(O)CC4CC(O)CCC4(C)C3CC(O)C12C (stereo not given) [Methyl Cholate]	97.3% and 98.1%	101	104	112	55.6	89	102	81.8
CCC(=O)O[C@]1(C(=O)CCl)[C@@H](C)C[C@H]2[C@@H]3C[C@H](F)C4=CC(=O)C=C[C@]4(C)[C@@]3(F)[C@@H](O)C[C@@]21C [Halobetasol Propionate]	92.5% and 97.2%	89	101	98.1	76.3	85.8	99.3	105
Cc1nc(-c2ccc(OCC(C)C)c(C#N)c2)sc1C(=O)O [Febuxostat (Uloric)]	93.4% and 98.2%	100	102	111	107	105	119	123
